{"source": "PubChem BioAssay (NCI)", "key": {"[1]": {"test": "NCI Yeast Anticancer Drug Screen. Data for the rad50 strain (AID 155);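 also: 0% = growth of vehicle-only cultures of the same strain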", "conditions": "S. cerevisiae rad50 strain growth inhibition, stronger effect = higher value", "in_short": "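Inhibition values express reduced yeast growth in compound-treated cultures relative to vehicle-treated controls.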"}, "[2]": {"test": "NCI Yeast Anticancer Drug Screen. Data for the mec2-1 strain (AID 157)", "conditions": "S. cerevisiae mec2-1 strain, stronger effect = higher value", "in_short": "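Readout is yeast growth inhibition, normalised to vehicle-treated controls, in the mec2-1 strain exposed to compound.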"}, "[3]": {"test": "NCI Yeast Anticancer Drug Screen. Data for the sgs1 mgt1 strain (AID 161);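 also: 0% = growth of cultures given vehicle only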", "conditions": "S. cerevisiae sgs1 mgt1 strain, stronger effect = higher value", "in_short": "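Yeast cells carrying a defined DNA-repair defect were exposed to test compounds. Growth inhibition was measured relative to vehicle-treated controls.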"}, "[4]": {"test": "NCI Yeast Anticancer Drug Screen. Data for the cln2 rad14 strain (AID 165);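 also: 0% = growth equal to vehicle treated cultures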", "conditions": "S. cerevisiae cln2 rad14 strain, stronger effect = higher value", "in_short": "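Relative to vehicle controls, growth inhibition of compound-treated cln2 rad14 yeast was recorded.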"}, "[5]": {"test": "NCI Yeast Anticancer Drug Screen. Data for the bub3 strain (AID 167)", "conditions": "S. cerevisiae bub3 mutant strain, stronger effect = higher value", "in_short": "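Steps: expose the mutant yeast strain to compound; grow alongside vehicle-treated cultures; measure growth; express inhibition against the vehicle cultures.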"}, "[6]": {"test": "NCI Yeast Anticancer Drug Screen. Data for the mlh1 rad18 strain (AID 175)", "conditions": "S. cerevisiae mlh1 rad18 strain growth inhibition, stronger effect = higher value", "in_short": "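Test agents were incubated with a yeast strain of defined genotype (DNA damage repair defect). Inhibition of growth was derived by comparison with vehicle-exposed cultures.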"}, "[7]": {"conditions": "at 5.0 µM (retest, dose inferred, filed as 0.5)"}, "[8]": {"conditions": "at 50.0 µM (retest, dose inferred, filed as 5.0)"}}, "note": "The panel holds about 79,000 compounds, 15% with a hit somewhere; the sample as a whole holds those more often. Unmarked numbers belong to inactive results. Active and inactive are the calls of the source. Rule as the data show it: active = growth inhibition above about 70%; inactive = the rest."}
{"smiles": "CN(C)CCCN1c2ccc3ccccc3c2Sc2cccc(Cl)c21", "values": [{"measurement": "growth inhibition", "setting": "[1]; [7]", "result": 7, "unit": "%"}, {"measurement": "growth inhibition", "setting": "[1]; [8]", "result": "99% (active)"}, {"measurement": "growth inhibition", "setting": "[1]; at 50.0 µM", "result": "98.3% (active)"}, {"measurement": "growth inhibition", "setting": "[2]; [7]", "result": 19, "unit": "%"}, {"measurement": "growth inhibition", "setting": "[2]; [8]", "result": "99% (active)"}, {"measurement": "growth inhibition", "setting": "[2]; at 50.0 µM", "result": "97.3% (active)"}, {"measurement": "growth inhibition", "setting": "[3]; [7]", "result": -1, "unit": "%"}, {"measurement": "growth inhibition", "setting": "[3]; [8]", "result": "99% (active)"}, {"measurement": "growth inhibition", "setting": "[3]; at 50.0 µM", "result": "97.9% (active)"}, {"measurement": "growth inhibition", "setting": "[4]; [7]", "result": 2, "unit": "%"}, {"measurement": "growth inhibition", "setting": "[4]; [8]", "result": "99% (active)"}, {"measurement": "growth inhibition", "setting": "[4]; at 50.0 µM", "result": "96% (active)"}, {"measurement": "growth inhibition", "setting": "[5]; [7]", "result": 17, "unit": "%"}, {"measurement": "growth inhibition", "setting": "[5]; [8]", "result": "99% (active)"}, {"measurement": "growth inhibition", "setting": "[5]; at 50.0 µM", "result": 8.95, "unit": "%"}, {"measurement": "growth inhibition", "setting": "[6]; [7]", "result": 25, "unit": "%"}, {"measurement": "growth inhibition", "setting": "[6]; [8]", "result": "99% (active)"}, {"measurement": "growth inhibition", "setting": "[6]; at 50.0 µM", "result": "98.2% (active)"}]}
{"smiles": "S=C(Nc1cc(Cl)c(Cl)cc1Cl)SCc1ccccc1", "values": [{"measurement": "growth inhibition", "setting": "[1]; [7]", "result": 14, "unit": "%"}, {"measurement": "growth inhibition", "setting": "[1]; [8]", "result": "97% (active)"}, {"measurement": "growth inhibition", "setting": "[1]; at 50.0 µM", "result": "98.7% (active)"}, {"measurement": "growth inhibition", "setting": "[2]; [7]", "result": 8, "unit": "%"}, {"measurement": "growth inhibition", "setting": "[2]; [8]", "result": "99% (active)"}, {"measurement": "growth inhibition", "setting": "[2]; at 50.0 µM", "result": "99.3% (active)"}, {"measurement": "growth inhibition", "setting": "[3]; [7]", "result": 30, "unit": "%"}, {"measurement": "growth inhibition", "setting": "[3]; [8]", "result": "99% (active)"}, {"measurement": "growth inhibition", "setting": "[3]; at 50.0 µM", "result": "99.2% (active)"}, {"measurement": "growth inhibition", "setting": "[4]; [7]", "result": 12, "unit": "%"}, {"measurement": "growth inhibition", "setting": "[4]; [8]", "result": "98% (active)"}, {"measurement": "growth inhibition", "setting": "[4]; at 50.0 µM", "result": "97.8% (active)"}, {"measurement": "growth inhibition", "setting": "[5]; [7]", "result": 39, "unit": "%"}, {"measurement": "growth inhibition", "setting": "[5]; [8]", "result": "99% (active)"}, {"measurement": "growth inhibition", "setting": "[5]; at 50.0 µM", "result": "99.2% (active)"}, {"measurement": "growth inhibition", "setting": "[6]; [7]", "result": 55, "unit": "%"}, {"measurement": "growth inhibition", "setting": "[6]; [8]", "result": "99% (active)"}, {"measurement": "growth inhibition", "setting": "[6]; at 50.0 µM", "result": "99% (active)"}]}
{"smiles": "Cc1c2ccncc2cc2c1sc1ccncc12", "values": [{"measurement": "growth inhibition", "setting": "[1]; [7]", "result": "97% (active)"}, {"measurement": "growth inhibition", "setting": "[1]; [8]", "result": "97% (active)"}, {"measurement": "growth inhibition", "setting": "[1]; at 50.0 µM", "result": "91.2% (active)"}, {"measurement": "growth inhibition", "setting": "[2]; [7]", "result": "95% (active)"}, {"measurement": "growth inhibition", "setting": "[2]; [8]", "result": "97% (active)"}, {"measurement": "growth inhibition", "setting": "[2]; at 50.0 µM", "result": "93% (active)"}, {"measurement": "growth inhibition", "setting": "[3]; [7]", "result": "94% (active)"}, {"measurement": "growth inhibition", "setting": "[3]; [8]", "result": "99% (active)"}, {"measurement": "growth inhibition", "setting": "[3]; at 50.0 µM", "result": "91.2% (active)"}, {"measurement": "growth inhibition", "setting": "[4]; [7]", "result": "87% (active)"}, {"measurement": "growth inhibition", "setting": "[4]; [8]", "result": "98% (active)"}, {"measurement": "growth inhibition", "setting": "[4]; at 50.0 µM", "result": "90.5% (active)"}, {"measurement": "growth inhibition", "setting": "[5]; [7]", "result": "96% (active)"}, {"measurement": "growth inhibition", "setting": "[5]; [8]", "result": "98% (active)"}, {"measurement": "growth inhibition", "setting": "[5]; at 50.0 µM", "result": "89.5% (active)"}, {"measurement": "growth inhibition", "setting": "[6]; [7]", "result": "96% (active)"}, {"measurement": "growth inhibition", "setting": "[6]; [8]", "result": "97% (active)"}, {"measurement": "growth inhibition", "setting": "[6]; at 50.0 µM", "result": "89.3% (active)"}]}
{"smiles": "COc1ccc(C2=Nc3cc(C)c(C)cc3NC(c3ccccc3)C2)cc1", "note": "(stereo not given)", "values": [{"measurement": "growth inhibition", "setting": "[1]; [7]", "result": 11, "unit": "%"}, {"measurement": "growth inhibition", "setting": "[1]; [8]", "result": 11, "unit": "%"}, {"measurement": "growth inhibition", "setting": "[1]; at 50.0 µM", "result": 43.2, "unit": "%"}, {"measurement": "growth inhibition", "setting": "[2]; [7]", "result": 7, "unit": "%"}, {"measurement": "growth inhibition", "setting": "[2]; [8]", "result": 7, "unit": "%"}, {"measurement": "growth inhibition", "setting": "[2]; at 50.0 µM", "result": 69.8, "unit": "%"}, {"measurement": "growth inhibition", "setting": "[3]; [7]", "result": 21, "unit": "%"}, {"measurement": "growth inhibition", "setting": "[3]; [8]", "result": 21, "unit": "%"}, {"measurement": "growth inhibition", "setting": "[3]; at 50.0 µM", "result": 66.9, "unit": "%"}, {"measurement": "growth inhibition", "setting": "[4]; [7]", "result": 1, "unit": "%"}, {"measurement": "growth inhibition", "setting": "[4]; [8]", "result": 1, "unit": "%"}, {"measurement": "growth inhibition", "setting": "[4]; at 50.0 µM", "result": 9.5, "unit": "%"}, {"measurement": "growth inhibition", "setting": "[5]; [7]", "result": 35, "unit": "%"}, {"measurement": "growth inhibition", "setting": "[5]; [8]", "result": 35, "unit": "%"}, {"measurement": "growth inhibition", "setting": "[5]; at 50.0 µM", "result": "74.7% (active)"}, {"measurement": "growth inhibition", "setting": "[6]; [7]", "result": 19, "unit": "%"}, {"measurement": "growth inhibition", "setting": "[6]; [8]", "result": 19, "unit": "%"}, {"measurement": "growth inhibition", "setting": "[6]; at 50.0 µM", "result": 51, "unit": "%"}]}
{"smiles": "O=C(CC(c1cccnc1)C(C(=O)c1ccc(Cl)cc1)C(CC(=O)c1ccc(Cl)cc1)c1cccnc1)c1ccc(Cl)cc1", "note": "(stereo not given)", "values": [{"measurement": "growth inhibition", "setting": "[1]; [7]", "result": "80% (active)"}, {"measurement": "growth inhibition", "setting": "[1]; [8]", "result": "92% (active)"}, {"measurement": "growth inhibition", "setting": "[1]; at 50.0 µM", "result": 59.3, "unit": "%"}, {"measurement": "growth inhibition", "setting": "[2]; [7]", "result": 48, "unit": "%"}, {"measurement": "growth inhibition", "setting": "[2]; [8]", "result": "95% (active)"}, {"measurement": "growth inhibition", "setting": "[2]; at 50.0 µM", "result": 65.2, "unit": "%"}, {"measurement": "growth inhibition", "setting": "[3]; [7]", "result": 56, "unit": "%"}, {"measurement": "growth inhibition", "setting": "[3]; [8]", "result": "96% (active)"}, {"measurement": "growth inhibition", "setting": "[3]; at 50.0 µM", "result": 52.2, "unit": "%"}, {"measurement": "growth inhibition", "setting": "[4]; [7]", "result": 32, "unit": "%"}, {"measurement": "growth inhibition", "setting": "[4]; [8]", "result": "96% (active)"}, {"measurement": "growth inhibition", "setting": "[4]; at 50.0 µM", "result": 36.9, "unit": "%"}, {"measurement": "growth inhibition", "setting": "[5]; [7]", "result": 11, "unit": "%"}, {"measurement": "growth inhibition", "setting": "[5]; [8]", "result": "92% (active)"}, {"measurement": "growth inhibition", "setting": "[5]; at 50.0 µM", "result": 30.8, "unit": "%"}, {"measurement": "growth inhibition", "setting": "[6]; [7]", "result": 63, "unit": "%"}, {"measurement": "growth inhibition", "setting": "[6]; [8]", "result": "93% (active)"}, {"measurement": "growth inhibition", "setting": "[6]; at 50.0 µM", "result": "87.1% (active)"}]}
